PubChem BioAssay (NCATS)
Inconclusive results are not listed. A call without a number means that no potency is given here. Calls of active or inactive are those of the source. Calls follow the shape of the full dose curve.

Molecular target: Atrial natriuretic peptide receptor 1 (Homo sapiens) (UniProt P16066)
Experiment: Natriuretic polypeptide receptor (hNpr1) antagonism - Pilot screen (AID 1347049)
Conditions: hNpr1 cells, antagonist mode cGMP read-out; series mostly up to 57.5 µM
Protocol: In order to identify small molecular compounds that inhibit the hNpr1 receptor we developed a high-throughput assay to measure inhibition of the guanylate cyclase activity of the receptor. cGMP production was measured using a circular permutated Firefly luciferase (FLuc) enzyme functionally linked to the cGMP binding domain of human phosphodiesterase 5 (GloSensor technology pGS-40F, (Fan, F. et al. 2008). The cGMP-sensor was expressed in human embryonic kidney 293 (HEK-293) cells and FLuc activity was measured after stimulation with hNrp agonist peptide. hNrp agonists activates the receptor's associated guanylyl cyclase (GC) domain producing cGMP which then binds to the GloSensor resulting in FLuc activation, the enzymatic activity of which can be measured as bioluminescence with addition of luciferin substrate.
F. Fan, B. F. Binkowski, B. L. Butler, P. F. Stecha, M. K. Lewis, K. V. Wood, Novel genetically encoded biosensors using firefly luciferase. ACS Chem Biol 3, 346-351 (2008).
This assay was initially piloted by testing with a small diversity library of compounds with known pharmacological activity.
PROTOCOL TABLES (as described by Inglese J, Shamu CE and Guy RK. 2007)
SEQUENCE No. (e.g., 1, 2, 3, etc.); […] (e.g., Cells, Incubation, Reagent, etc.); VALUE and DESCRIPTION.
1. Cells. Seed 1500 HEK293 cGMP-sensor cells expressing hNpr1 per well in 4uL into Greiner 1536-well white/solid bottom high base, tissue culture-treated plates.
2. Incubation. Incubate plated cells at 37C in 5% CO2, 95% RH overnight.
3. Reagent. Add 1uL per well GloSensor reagent from Promega (2% final concentration) or CO2 independent media vehicle control to respective columns of Greiner 1536-well plates.
4. Incubation. Incubate plated cells at room temperature for 2 h, protect from light.
5. Compounds. Library compounds and A-71915 control added at 23 nL per well, transferred by Pin Tool.
6. Incubation. Incubate plated cells for 30 min. at room temperature, protect from light.
7. Detector. GloSensor baseline pre-read luminescence measured using CCD-based camera (Viewlux).
8. Compound. Add 1uL of hNppA peptide to 0.1 nM final concentration to stimulate hNpr1 or CO2 independent media as vehicle control.
9. Incubation. Incubate treated cells at room temperature for 20 min., protect from light.
10. Detector. GloSensor post-hNppA luminescence measured using CCD-based camera (Viewlux).
NOTES (numbers refer to Sequence numbers above)
1. HEK293 cells expressing hNpr1 and GIP/pGS-40F grown to 85-95% confluence (48-72 h) in T175 culture flasks (CO2 independent media supplemented with 10% FBS, 1% Pen/Strep antibiotics and 1 ug/mL puromycin). Trypsinize and harvest cells from T175 culture flasks and filter through 40 um cell strainer. Cells counted with Invitrogen Countess (30,000,000 - 50,000,000 cells/flask). Cells diluted to a final concentration of 375 cells/uL in CO2 independent media and a Millipore multidrop used to dispense 1500 cells per well (4uL/well) into 9 x 1536-well Greiner White/Solid bottom, high base tissue-culture treated (TC) plates and one Aurora 1536-well Black/Clear bottom, low base, TC plate (for visual inspection of cell health throughout the duration of the assay).
2. Cells incubated overnight at ambient temperature, 24 h. at 37C in 95% RH incubator protected from light, covered with metal lid with gas-exchange holes.
3. Prepare GloSensor Reagent (Promega): Reconstitute GloSensor luciferase substrate by adding 8.2mL Hepes buffer to 250mg substrate, mix well, protect from light and stored at -80C. Prepare a fresh 12% GloSensor solution in CO2 independent supplemented plating media (see above). Mix well and store at ambient temperature, protected from light. 1uL 12% GloSensor Luciferase Reagent added (2% final concentration) to respective columns of 9 x 1536-well Greiner plate with BioRaptr, 1uL CO2 independent plating media added to respective columns as vehicle control with BioRaptr.
4. […]
Potency is read from the fitted curve at half-maximal effect.

Atrial natriuretic peptide receptor 1 (Homo sapiens), sequence (P16066 whole entry, looked up): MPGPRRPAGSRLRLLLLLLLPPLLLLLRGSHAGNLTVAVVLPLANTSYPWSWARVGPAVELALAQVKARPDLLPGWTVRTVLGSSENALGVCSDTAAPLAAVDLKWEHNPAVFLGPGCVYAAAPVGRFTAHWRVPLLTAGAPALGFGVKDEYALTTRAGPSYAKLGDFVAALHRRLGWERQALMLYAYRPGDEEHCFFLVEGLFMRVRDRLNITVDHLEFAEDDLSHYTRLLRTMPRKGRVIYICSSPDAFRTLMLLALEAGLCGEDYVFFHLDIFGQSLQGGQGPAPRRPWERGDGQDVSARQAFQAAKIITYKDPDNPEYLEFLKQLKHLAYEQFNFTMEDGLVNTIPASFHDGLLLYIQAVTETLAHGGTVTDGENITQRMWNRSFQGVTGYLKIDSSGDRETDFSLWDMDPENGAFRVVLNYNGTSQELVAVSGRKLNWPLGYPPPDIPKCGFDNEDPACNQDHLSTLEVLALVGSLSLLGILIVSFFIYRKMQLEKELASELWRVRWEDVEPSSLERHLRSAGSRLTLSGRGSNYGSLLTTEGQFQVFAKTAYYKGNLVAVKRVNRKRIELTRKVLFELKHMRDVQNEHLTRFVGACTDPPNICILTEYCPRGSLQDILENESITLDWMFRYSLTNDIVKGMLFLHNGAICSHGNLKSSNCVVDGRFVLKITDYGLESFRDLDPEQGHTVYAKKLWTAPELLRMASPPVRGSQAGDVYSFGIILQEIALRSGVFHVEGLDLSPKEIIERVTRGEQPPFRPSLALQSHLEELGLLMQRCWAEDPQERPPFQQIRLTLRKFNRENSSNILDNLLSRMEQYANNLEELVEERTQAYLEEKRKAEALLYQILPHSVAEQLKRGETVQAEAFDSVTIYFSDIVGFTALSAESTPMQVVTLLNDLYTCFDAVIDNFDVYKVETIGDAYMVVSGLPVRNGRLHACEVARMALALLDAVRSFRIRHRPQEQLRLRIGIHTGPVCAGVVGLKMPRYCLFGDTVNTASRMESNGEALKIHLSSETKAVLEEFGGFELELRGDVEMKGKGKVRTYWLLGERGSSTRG

Compound	Potency
CC(C)N(CCC(=O)c1ccc2ccccc2c1)Cc1ccccc1	13.5 µM (active)
CN(C)c1cc2c(Nc3ccc4c(cnn4Cc4ccccc4)c3)ncnc2cn1	inactive
NC(N)=NCCCCN=C(N)N	inactive
Cn1cnc2c(NCc3ccccc3)nc(NCCO)nc21	inactive
O=C1NC(c2cccc([N+](=O)[O-])c2)=CCN1c1ccccc1O	inactive
C[N+](C)(C)CCO	inactive
CCN(CC)CCNC(=O)c1ccc(NS(C)(=O)=O)cc1	inactive
Nc1ncnc2n[nH]c(Nc3ccc(F)cc3)c12	inactive
COC(=O)C1=CO[C@@H](O)[C@@H]2C(CO)=CC[C@H]12	inactive
O=[N+]([O-])c1ccc(-c2nc(-c3ccc(F)cc3)c(-c3ccncc3)[nH]2)cc1	inactive
COc1ccccc1N1CCN(CCN2C(=O)CC3(CCCC3)CC2=O)CC1	inactive
Cc1nn(-c2ccccc2)c(C)c1/C=N/N1CCN(Cc2ccccc2)CC1	inactive
Clc1ccc2c(c1)N=C(N1CCNCC1)c1ccccc1N2	inactive
N[C@@H](Cn1ccc(=O)c(O)c1)C(=O)O	inactive
Brc1ccc([C@H]2CN3CCSC3=N2)cc1	inactive
COc1cccc2c1[C@@H]1CN(CCCCn3c(=O)[nH]c4c(sc5ncc(-c6ccccc6)nc54)c3=O)C[C@@H]1CO2	inactive
